Test results published in PubChem BioAssay (NCI).
Compounds without any hit were thinned out: in the full panel of roughly 83,000, 20% have a hit.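 Percent growth is the endpoint: 0 to 100 indicates growth inhibition (40 means 60% inhibition), 0 means no net growth, and negative values indicate cell death.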 Values without a mark were called inactive. The source made the active and inactive calls.

Each compound was assayed on IGROV1 ovarian (assay: NCI-60 one-dose screen, 48 h (100 = growth as untreated, 0 = no growth, -100 = all killed)). Conditions: 10 µM unless noted.
Experimental: Growth inhibition of the IGROV1 human tumor cell line is measured as a screen for anti-cancer activity. Cells are grown in 96 well plates and exposed to the test compound for 48 hours. Compounds are tested at a single concentration, which is 10^-5 M for most compounds. The reported endpoint is percent growth (GI% or GIPRCNT), where numbers from 0 - 100% represent growth inhibition, and numbers from -100% - 0 represent cell death. For example, a value of 40 represents 60% growth inhibition. A value of 0 means no net growth occurred over the course of the experiment. A value of -40 indicates 40% of cells at the beginning of the experiment died by the end of the experiment. A value of -100 means all cells are dead at the end of the experiment.
NCI-60 Human Tumor Cell Lines Screen was performed using the standard one-dose NCI protocol, which is described in more detail at https://dtp.cancer.gov/discovery_development/nci-60/default.htm.
Compounds with GIPRCNT values below 10 were considered active. Activity score was based on GIPRCNT using the following formula: […]
Score is 0 for GIPRCNT values of 100 or above, 50 for GIPRCNT values of 0, and 100 for GIPRCNT values of -100.

Going from `COc1ccc(-c2nn(-c3ccccc3)cc2/C=C2/SC(=S)N(C)C2=O)cc1` to `Fc1ccc(-c2nn(-c3ccccc3)cc2-c2nc3ccccc3o2)cc1`, the growth rises from 33.3% to 82.1%.

Compared with `COCCn1cc(-c2nc(-c3cc4cccnc4n3CCOC)cs2)c2cc(OC)ccc21`, `COc1ccc2[nH]cc(-c3nc(-c4cn(C)c5c(Cl)nccc45)cs3)c2c1` is higher in growth: 30.8% for the first, 71.3% for the second.

First: CS(=O)(=O)c1cccc(-c2c(-c3cccc(OS(N)(=O)=O)c3)nc3sccn23)c1
Second: CC(C)(C)n1cc(-c2ccnc(NCCNS(=O)(=O)c3cccc(F)c3)c2)c(-c2ccccc2)n1
The growth of the first is higher: 97.9% for the first, 97.2% for the second.

Compared with `CCOC(=O)C(=Cc1cccc(Br)c1)C(=O)OCC`, `CCOC(=O)c1cc2c(=O)oc3ccccc3c2oc1=O` is higher in growth: 47.8% for the first, 103% for the second.

Going from `Cn1c(=O)c2c(nc(NC3=NS(=O)(=O)c4ccccc43)n2CC(=O)N2CCc3ccccc32)n(C)c1=O` to `O=C(CSc1nnc2n1S(=O)(=O)c1ccccc1N2c1ccccc1)Nc1nc2ccc(F)cc2s1`, the growth falls from 94.7% to 34.7%.

First: COC(C(=O)[C@@H](O)[C@@H](C)O)[C@@H]1Cc2cc3cc(O[C@H]4C[C@@H](O[C@H]5C[C@@H](O)[C@H](O)C(C)O5)[C@H](O)C(C)O4)cc(O)c3c(O)c2C(=O)[C@H]1O[C@H]1C[C@@H](O[C@H]2C[C@@H](O[C@H]3C[C@@H](OC)[C@H](O)C(C)O3)[C@@H](O)C(C)O2)[C@H](O)C(C)O1 (stereo not given in full)
Second: COc1cc(-n2cc(-c3cc(O)c(C/C=C(\C)CCC=C(C)C)c(O)c3)nn2)cc2c1O[C@]1(C)CC[C@@H](O)C(C)(C)[C@H]1C2
The growth of the first is higher: 32.4% for the first, 23.8% for the second.

First: CCCCNC(=O)Oc1ccc(/C(=C(/CC)Cc2ccccc2)c2ccc(OCCN3CCCCCC3)cc2)cc1
Second: CCCCCCNC(=O)Oc1ccc(/C(=C(/C)Cc2ccc(OC)cc2)c2ccc(OCCCN(C)C)cc2)cc1
The growth of the first is higher: 42.3% for the first, 41.6% for the second.

Going from `O=C(NCCCCNC(=O)OCc1ccc2c(Cl)cc(Cl)c(O)c2n1)OCc1ccc2c(Cl)cc(Cl)c(O)c2n1` to `Cc1cc2c(O)c(-c3cccc(Cl)c3)c3sc(=O)oc3c2cc1C`, the growth rises from 11.1% to 41%.

Compared with `CC(C)=NNc1ccccn1`, `CC(=O)c1cc(O)c2ccccc2c1O` is lower in growth: 63.2% for the first, 52.8% for the second.

First: CN(C)CCCC1(c2ccc(F)cc2)OCc2cc(-c3cncc4ccccc34)ccc21 (stereo not given)
Second: CC(=O)N(N=Nc1ccccc1)c1cccc2ccccc12
The growth of the first is lower: 22.1% for the first, 62.9% for the second.

Compared with `Fc1cccc(CNc2c3ccccc3nc3ccccc23)c1F`, `O=C1Nc2ccccc2/C1=C\c1nc(-c2ccccc2)n2ccccc12` is higher in growth: 52.7% for the first, 67% for the second.

First: O=C(O)c1[nH]c(=O)[nH]c(=O)c1[N+](=O)[O-]
Second: O=C(Cn1c(=O)sc2ccccc21)NNS(=O)(=O)c1ccccc1[N+](=O)[O-]
The growth of the first is higher: 133% for the first, 102% for the second.

Compared with `Cc1ccc(S(=O)(=O)N2CCCC2CO)cc1` (stereo not given), `Cc1ccc(-c2csc(NC(=O)CN3CCN(c4cc5c(cc4F)c(=O)c(C(=O)O)cn5C4CC4)CC3)n2)cc1` is lower in growth: 90.6% for the first, 25.4% for the second.

Compared with `CC1Cc2c(Cl)ncnc2N(C)c2ccc(F)cc21` (stereo not given), `COc1ccc2cc(C(=O)c3coc4ccc(O)cc34)ccc2c1` is lower in growth: 105% for the first, 85.2% for the second.

First: COc1cc(-c2nc(SCC(C)C)nc(Nc3cccc4ccccc34)c2C#N)cc(OC)c1OC
Second: O=c1oc2ccccc2cc1C1=NN=C(SCc2ccccc2)SC1
The growth of the first is higher: 106% for the first, 101% for the second.

`O=C(O)/C(=C\c1ccc(Cl)cc1)c1ccc(Cl)cc1` and `CCN(CC)C(=S)SC(SC(=S)N(CC)CC)C(=O)c1nnn(-c2ccc([N+](=O)[O-])cc2)c1C` are the same in growth: 71.2% for the first, 71.2% for the second.

`Clc1ccc2c(c1)N(c1ncnc3ccc(-c4cnc5[nH]ncc5c4)cc13)CC2` was tested, and the growth was 0.128% (active).
`Cc1ccc(-c2nc3nc(-c4ccccc4)nc(N4CCNCC4)c3o2)cc1` was tested, and the growth was -76.7% (active).
In the case of `COc1ccc2c(O)c(/C=C3\N=Nc4ncccc43)oc2c1C[C@H]1CCNC[C@H]1F`, the growth is reported as 2.29% (active).
In the case of `O=C1/C(=C/c2ccccc2Br)COc2ccc(O)c(O)c21`, the growth is reported as -19.4% (active).
For `Cc1cc(N)c2cc(NC(=O)/C=C\c3ccccc3Cl)ccc2n1`, the growth was -67.5% (active).
In the case of `O=C(O)CCCN1C(=O)/C(=C/C(Cl)=C/c2ccccc2)SC1=S`, the growth is reported as 7.37% (active).
`CC(C)c1ccc(COCc2cc(CN3CCCC3)c(O)c3ncccc23)cc1` was tested, and the growth was 9.42% (active).
With `O=C(OCc1ccc2cccc(O)c2n1)N1CCN(C(=O)c2cc3cc(F)ccc3[nH]2)CC1` the growth was -91.4% (active).
